The values below come from PubChem BioAssay (NCATS).

Each structure is given as a SMILES string. Where “and” joins values, the source holds several entries; their conditions need not be identical. Equal values may be shown once. Results filed as inconclusive are left out. Calls of active or inactive are those of the source. Unless noted, calls come from the whole dose curve.

Chain of Androgen receptor (Homo sapiens) (P10275 whole entry, looked up): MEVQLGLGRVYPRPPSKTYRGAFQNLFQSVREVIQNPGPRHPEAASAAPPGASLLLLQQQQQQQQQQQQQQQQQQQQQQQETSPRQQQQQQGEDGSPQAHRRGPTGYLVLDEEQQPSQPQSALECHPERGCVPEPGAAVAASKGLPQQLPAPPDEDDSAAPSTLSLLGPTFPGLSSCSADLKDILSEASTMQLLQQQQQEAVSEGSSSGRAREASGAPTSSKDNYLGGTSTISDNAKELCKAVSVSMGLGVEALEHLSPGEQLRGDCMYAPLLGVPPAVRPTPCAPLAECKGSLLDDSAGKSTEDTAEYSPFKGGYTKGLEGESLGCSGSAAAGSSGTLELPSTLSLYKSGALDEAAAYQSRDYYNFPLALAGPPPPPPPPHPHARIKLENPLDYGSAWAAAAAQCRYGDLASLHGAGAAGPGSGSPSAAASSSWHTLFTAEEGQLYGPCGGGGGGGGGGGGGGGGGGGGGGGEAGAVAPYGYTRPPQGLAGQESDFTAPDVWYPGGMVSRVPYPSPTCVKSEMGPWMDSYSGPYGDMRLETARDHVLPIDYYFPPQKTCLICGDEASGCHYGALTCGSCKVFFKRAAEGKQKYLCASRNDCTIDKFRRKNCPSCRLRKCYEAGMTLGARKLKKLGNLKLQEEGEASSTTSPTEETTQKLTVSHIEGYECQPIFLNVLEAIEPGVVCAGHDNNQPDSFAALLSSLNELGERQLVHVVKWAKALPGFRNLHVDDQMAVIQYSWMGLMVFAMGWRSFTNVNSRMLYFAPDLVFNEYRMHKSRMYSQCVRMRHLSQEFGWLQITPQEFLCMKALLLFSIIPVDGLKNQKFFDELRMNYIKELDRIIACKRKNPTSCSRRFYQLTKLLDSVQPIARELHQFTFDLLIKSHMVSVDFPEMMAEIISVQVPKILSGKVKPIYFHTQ
Chain of Glucocorticoid receptor (Homo sapiens) (P04150 whole entry, looked up): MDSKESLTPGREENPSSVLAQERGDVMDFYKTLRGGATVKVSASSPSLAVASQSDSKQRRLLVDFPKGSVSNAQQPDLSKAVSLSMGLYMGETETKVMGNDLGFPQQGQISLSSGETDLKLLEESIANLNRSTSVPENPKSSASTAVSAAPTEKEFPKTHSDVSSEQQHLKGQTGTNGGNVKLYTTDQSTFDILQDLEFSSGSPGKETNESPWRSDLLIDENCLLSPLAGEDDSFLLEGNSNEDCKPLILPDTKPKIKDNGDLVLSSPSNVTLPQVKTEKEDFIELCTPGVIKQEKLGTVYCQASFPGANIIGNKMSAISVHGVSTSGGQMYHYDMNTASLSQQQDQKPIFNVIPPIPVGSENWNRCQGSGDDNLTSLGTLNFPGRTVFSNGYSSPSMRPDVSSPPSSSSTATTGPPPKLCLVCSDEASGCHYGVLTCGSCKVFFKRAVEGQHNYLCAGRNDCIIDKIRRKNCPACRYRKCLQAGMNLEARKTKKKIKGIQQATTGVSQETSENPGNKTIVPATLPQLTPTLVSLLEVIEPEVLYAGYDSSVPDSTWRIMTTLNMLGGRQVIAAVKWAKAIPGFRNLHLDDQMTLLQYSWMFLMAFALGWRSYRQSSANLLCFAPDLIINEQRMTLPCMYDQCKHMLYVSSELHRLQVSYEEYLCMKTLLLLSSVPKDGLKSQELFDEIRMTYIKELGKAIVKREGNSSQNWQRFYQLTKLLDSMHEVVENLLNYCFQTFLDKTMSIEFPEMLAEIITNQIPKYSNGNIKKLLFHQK
Chain of Estrogen receptor (Homo sapiens) (P03372 whole entry, looked up): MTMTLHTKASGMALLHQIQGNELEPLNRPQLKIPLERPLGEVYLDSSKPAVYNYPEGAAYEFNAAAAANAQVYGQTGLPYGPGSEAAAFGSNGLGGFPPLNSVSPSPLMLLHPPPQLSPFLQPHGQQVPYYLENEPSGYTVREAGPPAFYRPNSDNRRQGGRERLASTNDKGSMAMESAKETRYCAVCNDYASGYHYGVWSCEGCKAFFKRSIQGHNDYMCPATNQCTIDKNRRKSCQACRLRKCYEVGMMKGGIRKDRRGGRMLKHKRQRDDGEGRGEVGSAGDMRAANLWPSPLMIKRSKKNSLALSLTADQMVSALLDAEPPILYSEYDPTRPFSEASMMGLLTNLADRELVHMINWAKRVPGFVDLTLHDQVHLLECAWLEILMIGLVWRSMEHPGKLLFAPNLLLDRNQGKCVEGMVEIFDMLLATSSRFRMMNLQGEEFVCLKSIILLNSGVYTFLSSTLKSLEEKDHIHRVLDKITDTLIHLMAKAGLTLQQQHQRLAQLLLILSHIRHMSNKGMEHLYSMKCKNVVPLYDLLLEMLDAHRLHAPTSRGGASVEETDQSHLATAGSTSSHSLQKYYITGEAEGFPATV

The first test deals with DNA dC->dU-editing enzyme APOBEC-3G (Homo sapiens) (UniProt Q9HC16). The test is described as follows: qHTS for inhibitors of Vif-A3G interactions: Validation (AID 588379; active = well fitted inhibition curve with a large enough effect; note: 0% is about no effect). Conditions: Vif-A3G protein interaction assay; series mostly up to 46.1 µM. An outline of the steps: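 Yellow fluorescence (Ex 488, Em 500-530) of Vif-coexpressing HeLa A3G-eYFP cells, scanned by Acumen cytometer, reports blocked A3G degradation. Cells plated at 700/well overnight at 37 deg C before compound addition, then a further overnight compound incubation at 37 deg C.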
Chain of DNA dC->dU-editing enzyme APOBEC-3G (Homo sapiens) (Q9HC16 whole entry, looked up): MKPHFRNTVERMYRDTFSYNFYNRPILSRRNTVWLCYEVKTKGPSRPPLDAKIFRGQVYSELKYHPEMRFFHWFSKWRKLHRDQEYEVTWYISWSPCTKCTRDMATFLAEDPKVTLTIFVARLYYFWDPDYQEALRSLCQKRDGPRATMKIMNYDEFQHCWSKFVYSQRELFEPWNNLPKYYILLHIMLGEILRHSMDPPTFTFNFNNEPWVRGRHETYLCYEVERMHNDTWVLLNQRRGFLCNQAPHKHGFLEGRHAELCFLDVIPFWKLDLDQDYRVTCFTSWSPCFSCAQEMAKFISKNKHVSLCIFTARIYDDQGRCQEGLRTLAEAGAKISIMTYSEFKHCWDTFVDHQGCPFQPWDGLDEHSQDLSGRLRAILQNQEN
On to `CC1(C)[C@@H]2CC[C@@]1(C)C(=O)C2`, for which the compound was called inactive.

As for `O=c1cc(CO)occ1O`, the compound was called inactive.

Consider `Cc1cccc(Nc2cc(Cl)nc(SCC(=O)O)n2)c1C`, for which the call was inactive.

Turning to `c1ccc(CN(CC2=NCCN2)c2ccccc2)cc1`, the compound was called inactive.

Consider `O=C(O)CN1C(=O)c2cccc3cccc(c23)C1=O`, for which the compound was called inactive.

For the compound `OC[C@H]1O[C@@H](O[C@@H]2[C@@H](CO)O[C@](O)(CO)[C@H]2O)[C@H](O)[C@@H](O)[C@H]1O`, the result was inactive.

For a further test, the target named is Estrogen receptor (Homo sapiens) (UniProt P03372). Kind of test: qHTS assay for small molecule agonists of estrogen receptor alpha signaling (AID 588514).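 Note: 0% = vehicle only and 100% = reference agonist; nearly all actives have a fitted effect of over 70% in size.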 Particulars: ER-alpha-UAS-bla HEK293, beta-lactamase ratio, 18 h, percent of full estradiol response, vehicle zero; series mostly up to 76.8 µM. Put shortly:
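EC50 and efficacy came from Hill fits of beta-lactamase reporter signal (CCF4 dye, 2 h at room temperature) scaled between DMSO and 20 nM 17-beta-estradiol. Agonist mode: HEK293 ER-alpha-UAS-bla cells in charcoal/dextran-stripped serum medium, 18 h compound exposure at 37 C.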
For `CC1(C)[C@@H]2CC[C@@]1(C)C(=O)C2`, the outcome was inactive.

As to `CC12CCC(CC1)C(C)(C)O2`, the result was inactive.

With `[Cl][In]([Cl])[Cl]`, the outcome was inactive.

With `Cc1cccc(Nc2cc(Cl)nc(SCC(=O)O)n2)c1C`, the result was inactive.

On to `COc1ccccc1O`, for which the result was inactive.

Regarding `Nc1ccc(S(=O)(=O)Nc2nccs2)cc1`, the outcome was inactive.

For the compound `NC(=O)N/N=C/c1ccc([N+](=O)[O-])o1`, the outcome was inactive.

Regarding `CCCCC(CC)COC(=O)c1ccccc1O` (stereo not drawn), the result was inactive.

The next test has as its target Androgen receptor (Homo sapiens) (UniProt P10275). The test is described as follows: qHTS assay for small molecule agonists of androgen receptor signaling (AID 588515; active = well fitted curve in the direction sought with a large enough effect in the signal ratio, with a control signal flat; the % refers to the signal ratio; note: % is set by controls: 0 for no effect and ±100 for the full control effect). Particulars: AR-UAS-bla HEK293, beta-lactamase ratio, agonist 16 h; stronger effect = higher value. An outline of the steps:
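Stimulation of an AR-responsive β-lactamase reporter in GripTite HEK293 cells was measured after 16 h compound exposure at 37 °C, via CCF4 fluorescence after 2 h RT. EC50 from Hill fits, normalized to R1881 at 30 nM.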
A general note: In qHTS, concentration-response curves come from the screen itself.
For the compound `Cc1cccc(Nc2cc(Cl)nc(SCC(=O)O)n2)c1C`, the activation is 4.07% (inactive).

Turning to `CC(O)COc1ccccc1` (stereo not drawn), the activation was 4.06% (inactive).

Regarding `NCCNCCNCCNCCN`, the activation was 15.1% (inactive) and -3.31% (inactive).

The target of a further test is Bile acid receptor (Homo sapiens) (UniProt Q96RI1). The test is described as follows: qHTS assay for small molecule antagonists of farnesoid X receptor signaling (AID 588526). Note: % is set by controls: 0 for no effect and ±100 for the full control effect. Particulars: HEK293T FXR-UAS-bla, beta-lactamase ratio, antagonist mode; series mostly up to 76.7 µM. Put shortly: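 Concentration-response titrations were fitted to the Hill equation for half-maximal inhibition and maximal response, with data normalised to 50 uM chenodeoxycholic acid and DMSO control wells. Cells: FXR-UAS-bla HEK293T, dialyzed FBS.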
Chain of Bile acid receptor (Homo sapiens) (Q96RI1 whole entry, looked up): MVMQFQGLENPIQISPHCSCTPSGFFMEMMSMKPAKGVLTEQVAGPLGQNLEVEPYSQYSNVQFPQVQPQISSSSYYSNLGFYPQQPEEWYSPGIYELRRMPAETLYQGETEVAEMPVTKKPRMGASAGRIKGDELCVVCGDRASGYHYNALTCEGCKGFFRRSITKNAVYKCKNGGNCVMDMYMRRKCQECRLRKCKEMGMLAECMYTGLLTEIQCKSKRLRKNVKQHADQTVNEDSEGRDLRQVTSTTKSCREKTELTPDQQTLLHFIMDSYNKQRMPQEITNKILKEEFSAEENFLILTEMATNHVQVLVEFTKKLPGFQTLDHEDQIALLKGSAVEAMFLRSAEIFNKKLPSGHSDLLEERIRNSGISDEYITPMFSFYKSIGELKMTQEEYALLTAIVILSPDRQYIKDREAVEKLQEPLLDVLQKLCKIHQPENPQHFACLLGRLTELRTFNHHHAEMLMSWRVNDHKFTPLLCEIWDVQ
As to `CCCCOC(=O)c1ccc(O)cc1`, the outcome was inactive.

Consider `CCCc1c(OCCCCc2nn[nH]n2)ccc(C(C)=O)c1O`, for which the outcome was inactive.

Consider `O=C1c2c(O)cccc2Cc2cccc(O)c21`, for which the result was inactive.

For `CC(O)CN(CCN(CC(C)O)CC(C)O)CC(C)O` (stereo not drawn), the result was inactive.

As for `CC12CCC(CC1)C(C)(C)O2`, the outcome was inactive.

For the compound `COc1ccccc1O`, the outcome was inactive.

On to `CC(O)COc1ccccc1` (stereo not drawn), for which the result was inactive.

Consider `CCOC(=O)c1ccc(O)cc1`, for which the outcome was inactive.

For `NCCNCCNCCN`, the outcome was inactive.

Turning to `Cc1cc(CC(=O)O)n(C)c1C(=O)c1ccc(Cl)cc1`, the outcome was inactive.

A further test has as its target Glucocorticoid receptor (Homo sapiens) (UniProt P04150). Kind of test: qHTS assay for small molecule agonists of glucocorticoid receptor signaling (AID 588532; active = well fitted curve in the direction sought with a large enough effect in the signal ratio, with a control signal flat; the % refers to the signal ratio;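 note: 100% = dexamethasone at 0.1 µM and 0% = DMSO only wells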). Particulars: HeLa MMTV-bla, beta-lactamase ratio, agonist, 18 h; stronger effect = higher value; percent of dexamethasone control, DMSO zero. An outline of the steps: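 MMTV-bla HeLa, beta-lactamase reporter; medium with 1% charcoal/dextran-stripped FBS; cpds up to 92 uM, 18 h, 37 C; CCF4 readout 460/530 nm; Hill fit → EC50, efficacy vs 0.1 uM dexamethasone = 100%.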
Regarding `CCCCOC(=O)c1ccc(O)cc1`, the activation is -4.25% (inactive) and 1.71% (inactive).

In the case of `CC1(C)[C@@H]2CC[C@@]1(C)C(=O)C2`, the activation is 6.36% (inactive).

In the case of `CCCc1c(OCCCCc2nn[nH]n2)ccc(C(C)=O)c1O`, the activation was -8.74% (inactive).

As for `O=C1c2c(O)cccc2Cc2cccc(O)c21`, the activation was -1.63% (inactive).

For the compound `CC(O)CN(CCN(CC(C)O)CC(C)O)CC(C)O` (stereo not drawn), the activation was -7.72% (inactive).

For the compound `Cc1cc2nc3c(=O)[nH]c(=O)nc-3n(C[C@H](O)[C@H](O)[C@H](O)CO)c2cc1C`, the activation is -14% (inactive).

Consider `CC12CCC(CC1)C(C)(C)O2`, for which the activation was -0.499% (inactive).

Regarding `Cc1cccc(Nc2cc(Cl)nc(SCC(=O)O)n2)c1C`, the activation is -9.26% (inactive).

Turning to `O=C1O[C@H]([C@@H](O)CO)C(O)=C1O`, the activation is 1.61% (inactive) and 16.4% (inactive).

As for `COc1ccccc1O`, the activation was 0.59% (inactive) and 4.92% (inactive) and -0.396% (inactive).

For the compound `Nc1ccc(S(=O)(=O)Nc2nccs2)cc1`, the activation was -6.26% (inactive).

Turning to `CC(O)COc1ccccc1` (stereo not drawn), the activation is -13.7% (inactive).

As for `NCCNCCNCCNCCN`, the activation is -3.86% (inactive) and -5.35% (inactive).

Regarding `NC(=O)N/N=C/c1ccc([N+](=O)[O-])o1`, the activation is -5.85% (inactive) and -2.6% (inactive).

With `NCCNCCNCCN`, the activation was 21.8% (inactive).

As for `Oc1cccc(O)c1`, the activation is 1.81% (inactive).

`Cc1cc(CC(=O)O)n(C)c1C(=O)c1ccc(Cl)cc1`: the activation was -2.23% (inactive).

Take `CCCCC(CC)COC(=O)c1ccccc1O` (stereo not drawn): the activation is -10.3% (inactive).

For a further test the target is unchanged. Kind of test: qHTS assay for small molecule antagonists of glucocorticoid receptor signaling (AID 588533; active = well fitted inhibition curve with a large enough effect in the signal ratio, with a control signal flat, not every such curve was filed as active; the % refers to the signal ratio;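 note: cells stimulated with 2 nM dexamethasone as agonist; % is set by controls: 0 for no effect and ±100 for the full control effect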). Conditions: HeLa MMTV-bla, GRE beta-lactamase ratio, antagonist mode, 18 h; series mostly up to 76.8 µM. An outline of the steps: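 Antagonist-mode qHTS: compound titrations added to GRE-bla HeLa cells, then dexamethasone 2 nM final; 18 h, 37 C. CCF4 FRET fluorescence normalized to dexamethasone and DMSO; IC50 from Hill fit.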
Take `CCCCOC(=O)c1ccc(O)cc1`: the outcome was inactive.

On to `CC1(C)[C@@H]2CC[C@@]1(C)C(=O)C2`, for which the result was inactive.

On to `CCCc1c(OCCCCc2nn[nH]n2)ccc(C(C)=O)c1O`, for which the result was inactive.

With `O=C1c2c(O)cccc2Cc2cccc(O)c21`, the outcome was inactive.

On to `CC(O)CN(CCN(CC(C)O)CC(C)O)CC(C)O` (stereo not drawn), for which the result was inactive.

`CC12CCC(CC1)C(C)(C)O2`: the result was inactive.

For the compound `O=C1O[C@H]([C@@H](O)CO)C(O)=C1O`, the result was inactive.

On to `COc1ccccc1O`, for which the outcome was inactive.

With `CCCCCCCCCCCCOS(=O)(=O)O`, the result was inactive.

Take `Nc1ccc(S(=O)(=O)Nc2nccs2)cc1`: the outcome was inactive.

`CC(O)COc1ccccc1` (stereo not drawn): the outcome was inactive.

Take `CCOC(=O)c1ccc(O)cc1`: the result was inactive.

As for `NCCNCCNCCNCCN`, the result was inactive.

On to `NC(=O)N/N=C/c1ccc([N+](=O)[O-])o1`, for which the outcome was inactive.

For the compound `NCCNCCNCCN`, the outcome was inactive.

Turning to `Oc1cccc(O)c1`, the outcome was inactive.

As to `Cc1cc(CC(=O)O)n(C)c1C(=O)c1ccc(Cl)cc1`, the result was inactive.

On to `CCCCC(CC)COC(=O)c1ccccc1O` (stereo not drawn), for which the outcome was inactive.

Tested on in the next test: not listed separately
The test is described as follows: qHTS assay for small molecule antagonists of peroxisome proliferator-activated receptor delta signaling (AID 588535).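 Note: cells co-treated with a PPAR-delta agonist as stimulator during compound exposure.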 Conditions: HEK293T PPARd-UAS-bla, beta-lactamase FRET ratio, 18 h; 460 nm channel. An outline of the steps:
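Inhibition of PPAR-delta response element-driven beta-lactamase expression is measured in HEK293T cells exposed to a compound titration series for 18 hrs at 37 C. Half-maximal inhibition comes from Hill equation fitting.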
On to `CCCCOC(=O)c1ccc(O)cc1`, for which the max response is -14.2%.

For the compound `CC1(C)[C@@H]2CC[C@@]1(C)C(=O)C2`, the max response came to 5.89%.

In the case of `O=C1c2c(O)cccc2Cc2cccc(O)c21`, the max response is -22%.

With `CC(O)CN(CCN(CC(C)O)CC(C)O)CC(C)O` (stereo not drawn), the max response was determined as 30%.

As to `CC12CCC(CC1)C(C)(C)O2`, the max response is -10.6%.

With `[Cl][In]([Cl])[Cl]`, the max response is 29.3%.

Take `O=C1O[C@H]([C@@H](O)CO)C(O)=C1O`: the max response was -14.8%.

On to `COc1ccccc1O`, for which the max response was -6.63% and -4.79%.

In the case of `O=C1NS(=O)(=O)c2ccccc21`, the max response came out at 2.93%.

In the case of `CC(O)COc1ccccc1` (stereo not drawn), the max response was 6.24%.

Regarding `CCOC(=O)c1ccc(O)cc1`, the max response is -12.7%.

With `NC(=O)N/N=C/c1ccc([N+](=O)[O-])o1`, the max response was determined as 4.74%.

As to `NCCNCCNCCN`, the max response was 26%.

For `Oc1cccc(O)c1`, the max response is 15.8%.

On to `CCCCC(CC)COC(=O)c1ccccc1O` (stereo not drawn), for which the max response was -34.6%.
